This is an account of results in PubChem BioAssay (Tox21).

Assay [1] is described as follows: qHTS assay to test for compound auto fluorescence at 535 nm (green) in HEK293 cells (AID 720680). For orientation: qHTS replaces the single test concentration by a dilution series.
A short description of assay [2]: qHTS assay to test for compound auto fluorescence at 460 nm (blue) in HEK293 cell free culture (AID 720681). A digest of the protocol:
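Blue fluorescence (Ex 405/Em 460 nm, triamterene-equivalent) was read immediately after pin transfer of compound or DMSO into medium (DMEM, 10% FBS) without cells.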

A short description of assay [3]: qHTS assay to test for compound auto fluorescence at 535 nm (green) in HEK293 cell free culture (AID 720682). The method in brief: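 Cell-free medium (DMEM, 10% FBS) receives compound or DMSO by pintool. Plate read directly at Ex 485/Em 535 nm. Signal converted to fluorescein equivalency.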
Assay [4] is described as follows: qHTS assay to test for compound auto fluorescence at 590 nm (red) in HEK293 cell free culture (AID 720683). A digest of the protocol:
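Red-channel autofluorescence of compounds in culture medium (DMEM, 10% FBS), no cells, measured at 540/590 nm. Rose Bengal sodium is the reference fluorophore for equivalence.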

Assay [5] can be described thus: qHTS assay to test for compound auto fluorescence at 590 nm (red) in HepG2 cell free culture (AID 720684). The method in brief: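 Cell-free; medium MEM + 10% FBS; compound or DMSO added by pintool; read Ex 540/Em 590 nm; Rose Bengal sodium as red reference fluorophore.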
Assay [6] is described as follows: qHTS assay to test for compound auto fluorescence at 460 nm (blue) in HepG2 cell free culture (AID 720685). A digest of the protocol:
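Cell-free plates of MEM plus 10% FBS received 23 nL compound or DMSO vehicle; blue-channel (405/460 nm) intensity scored against triamterene as reference fluorophore.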

Assay [7] is described as follows: qHTS assay to test for compound auto fluorescence at 535 nm (green) in HepG2 cell free culture (AID 720686).
Assay [8] addresses Glucocorticoid receptor (Homo sapiens) (UniProt P04150). In words: qHTS assay to identify small molecule agonists of the glucocorticoid receptor (GR) signaling pathway (AID 720691; active means well fitted activation curve with a large enough effect in the signal ratio in the repeat runs, not every such curve was filed as active; the % refers to the signal ratio). A digest of the protocol:
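Compounds in DMSO, alongside positive controls, were added to GR-bla HeLa reporter cells and incubated 18 h at 37 C; GRE-driven beta-lactamase was detected by fluorescence after 2 h with FRET substrate at room temperature.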

For assay [9] the target is unchanged. The assay can be described thus: qHTS assay to identify small molecule antagonists of the glucocorticoid receptor (GR) signaling pathway (AID 720692; active means well fitted inhibition curve with a large enough effect in the signal ratio in the repeat runs, not every such curve was filed as active; the % refers to the signal ratio; further: potency means the concentration at half of the fitted maximal effect). A digest of the protocol: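 In a 1536-well cell format, compounds were added 4 h after seeding GR-bla HeLa cells, together with dexamethasone at 5 nM final; reporter activity was measured by FRET-substrate fluorescence following 18 h at 37 C.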

The nature of assay [10]: qHTS assay to identify small molecule antagonists of the glucocorticoid receptor (GR) signaling pathway - cell viability counter screen (AID 720693). Further: nearly all actives have a fitted effect of over 55% in size. Further: potency means the concentration at half of the fitted maximal effect.
Assay [11] in a line: qHTS assay for identifying genotoxic compounds that show differential cytotoxicity against isogenic chicken DT40 cell lines with known DNA damage response pathways - wild type cell line (AID 743012). Further: nearly all actives have a fitted effect of over 60% in size. Further: potency means the concentration at half of the fitted maximal effect. A digest of the protocol:
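Viability of DNA repair-proficient chicken DT40 cells was assessed by CellTiter-Glo luminescence following 40 h compound exposure at 37 C/5% CO2.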

Assay [12] can be described thus: qHTS assay for identifying genotoxic compounds that show differential cytotoxicity against isogenic chicken DT40 cell lines with known DNA damage response pathways - Rad54/Ku70 mutant cell line (AID 743015). Further: nearly all actives have a fitted effect of over 60% in size. Further: potency means the concentration at half of the fitted maximal effect.
Assay [13] can be described thus: qHTS assay to identify small molecule antagonists of the androgen receptor (AR) signaling pathway - cell viability counter screen (AID 743033; further: nearly all actives have a fitted effect of over 45% in size).
A short description of assay [14]: qHTS assay to identify small molecule antagonists of the androgen receptor (AR) signaling pathway using the MDA cell line - cell viability counter screen (AID 743041; further: nearly all actives have a fitted effect of over 45% in size; further: potency means the concentration at half of the fitted maximal effect). A digest of the protocol: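 Viability read by CellTiter-Fluor fluorescence in the same wells as the antagonist screen, added after 15.5 h of a 16 h, 37C exposure. Human breast carcinoma MDA-kb2 AR-luc cells, compounds co-dosed with agonist R1881.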

Assay [15] can be described thus: qHTS assay to identify small molecule antagonists of the thyroid receptor (TR) signaling pathway - cell viability counter screen (AID 743064). Further: nearly all actives have a fitted effect of over 50% in size. Further: potency means the concentration at half of the fitted maximal effect. A digest of the protocol:
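GH3.TRE-Luc cells, 4 h pre-plating; cpd + T3 1 nM final; 37 °C 23.5 h; CellTiter-Fluor 30 min; fluorescence read.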

Assay [16] can be described thus: qHTS assay to test for compound auto fluorescence at 460 nm (blue) in HepG2 cells (AID 720687). A digest of the protocol:
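Blue-channel autofluorescence (Ex/Em 405/460 nm, triamterene-equivalent) was measured after 1 hr compound exposure at 37 C, 5% CO2. Cells were HepG2, plated overnight at 37 C in MEM plus 10% FBS.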

A short description of assay [17]: qHTS assay for identifying genotoxic compounds that show differential cytotoxicity against isogenic chicken DT40 cell lines with known DNA damage response pathways - Rev3 mutant cell line (AID 743014). Further: nearly all actives have a fitted effect of over 55% in size. Further: potency means the concentration at half of the fitted maximal effect.

Each structure is given as a SMILES string. Several values for one entry are separate records, joined by “and”; a condition that tells them apart may be missing. Equal values may be shown once. Records with an inconclusive call do not appear. Some compounds were tested as several samples or in several runs, with calls that do not always agree. Activity calls are given as the source filed them. Unless noted, the call rests on the fitted dose curve; in most records, active means well fitted curve in the direction sought with a large enough effect in the repeat runs; inconclusive means weak or mixed curves; inactive means no such curve, though single readings can be large; an effect the other way counts as inactive or inconclusive.

Sequence of Glucocorticoid receptor (Homo sapiens) (P04150 whole entry, looked up): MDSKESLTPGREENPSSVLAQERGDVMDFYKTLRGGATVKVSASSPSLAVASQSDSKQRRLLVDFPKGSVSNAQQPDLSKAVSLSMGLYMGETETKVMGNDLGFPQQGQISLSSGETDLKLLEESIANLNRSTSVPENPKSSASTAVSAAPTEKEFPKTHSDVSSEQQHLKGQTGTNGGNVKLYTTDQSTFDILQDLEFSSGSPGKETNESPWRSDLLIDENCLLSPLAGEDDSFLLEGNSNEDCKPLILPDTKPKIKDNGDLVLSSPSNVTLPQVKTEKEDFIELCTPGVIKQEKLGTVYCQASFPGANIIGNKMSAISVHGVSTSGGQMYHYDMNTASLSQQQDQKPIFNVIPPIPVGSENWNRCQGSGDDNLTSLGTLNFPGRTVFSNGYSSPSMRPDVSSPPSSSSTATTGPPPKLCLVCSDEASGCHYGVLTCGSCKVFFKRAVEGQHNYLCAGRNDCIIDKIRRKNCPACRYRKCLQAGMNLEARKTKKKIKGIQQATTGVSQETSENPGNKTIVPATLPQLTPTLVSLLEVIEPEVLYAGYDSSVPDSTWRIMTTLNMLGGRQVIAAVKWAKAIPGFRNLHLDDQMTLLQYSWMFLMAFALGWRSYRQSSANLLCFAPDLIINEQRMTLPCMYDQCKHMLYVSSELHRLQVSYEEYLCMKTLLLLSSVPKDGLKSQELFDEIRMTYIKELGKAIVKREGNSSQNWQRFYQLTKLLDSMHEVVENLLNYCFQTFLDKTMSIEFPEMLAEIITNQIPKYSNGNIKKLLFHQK

As for `NC12CC3CC(CC(C3)C1)C2`, the Potency entry in assay [1], in assay [2], in assay [3], in assay [6], in assay [7] and in assay [8] was “inactive” each time. In addition, the Potency entry in [9], in assay [10], in assay [11], in [12], in assay [13] and in [14] was “inactive” in each case. Further, the call in [4] and in assay [5] was inactive.

For `CC(=O)OCC1=C(C(=O)O)N2C(=O)[C@@H](NC(=O)Cc3cccs3)[C@H]2SC1`, the Potency result in assay [1], in [2], in [3], in assay [6], in assay [7] and in assay [8] was “inactive” each time. Besides, the Potency result in assay [9], in assay [10], in assay [12], in assay [13], in assay [14] and in assay [15] was “inactive” throughout. The outcome in [4] and in assay [5] was inactive.

For the compound `Cc1scc2c1N(C(=O)CN1CCN(C)CC1)c1ccccc1NC2=O`, the Potency entry in assay [1], in assay [2], in assay [3], in [6], in assay [7] and in assay [16] was “inactive” in each case. Besides, the Potency result in [10], in [11], in [17], in assay [12], in assay [13] and in [14] was “inactive” throughout. Further, the Potency entry in assay [15] was “inactive”. The compound was classed as inactive in assay [4] and in assay [5].

Turning to `c1cnc2cc3c(cc2n1)C1CNCC3C1`, the Potency entry in assay [1], in assay [2], in [3], in assay [6], in [7] and in [16] was “inactive” throughout. Besides, the Potency entry in [10], in assay [11], in [17], in [12], in assay [14] and in [15] was “inactive” in each case. In addition, the compound was called inactive in assay [4] and in [5].

Consider `Cc1cc(C(C)(C)C)c(O)c(C(C)(C)C)c1`, for which the Potency entry in [1], in assay [2], in assay [3], in assay [6], in [7] and in assay [8] was “inactive” in each case. In addition, the Potency entry in assay [10], in assay [11], in assay [13] and in assay [15] was “inactive” in each case. Moreover, the outcome in assay [4] and in assay [5] was inactive. Besides, in assay [12], the Potency result was “inactive and 27.3 µM (active)”.

In the case of `O=C1Nc2ccccc2C1(c1ccc(O)cc1)c1ccc(O)cc1`, the Potency entry in assay [1], in [2], in assay [3], in [6], in assay [7] and in assay [16] was “inactive” each time. Further, the Potency result in assay [10] and in [13] was “inactive” throughout. Besides, the call in [4] and in [5] was inactive. Further, the Potency in assay [11] is 68.6 µM (active); in assay [17], 61.1 µM (active); in assay [15] it was 54.5 µM (active).

As to `CC[C@H]1CN2CCc3cc(OC)c(OC)cc3[C@@H]2C[C@@H]1C[C@H]1NCCc2cc(OC)c(OC)cc21`, the Potency entry in [1], in assay [2], in assay [3], in assay [6], in assay [7] and in assay [8] was “inactive” throughout. Moreover, the compound was called inactive in assay [4] and in [5]. In addition, the Potency in [9] was 1.51 µM (active); in [10], 4.92 µM (active); in assay [11] it was 18.8 nM (active) and 24.4 nM (active); in assay [17], 23.7 nM (active) and 19.4 nM (active); in [12] it was 23.7 nM (active) and 21.8 nM (active); in assay [14], 6.88 µM (active). Moreover, in assay [15], the Potency is 84.1 nM (active) and 97.2 nM (active).
